This note sets out measurements from PubChem BioAssay (NCATS).

Inconclusive results are not listed. Unmarked numbers belong to inactive results. The call rests on the fitted dose curve; in most records, active means well fitted cell-killing curve with a large enough effect; inconclusive means small, poorly fitted or top-dose-only effect, or effect the other way; inactive means flat fitted curve, though single readings scatter.
On the % scale 0 is the no-effect control and ±100 the full control effect.

The subject of the first test is Hek293T. Kind of test: Primary qHTS to identify gynecologic anti-cancer compounds using libraries of approved drugs and bioactive compounds (AID 1345084). Further: nearly all actives have a fitted effect of over 55% in size. The settings on record: Gynecologic cancer cell panel viability, ATPlite luminescence, 48 h, control line for the selectivity index; series mostly up to 57.5 µM; activity change, negative = cytotoxicity: at the top concentration. The gist of the method:
(§1)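 Cells, 1,000 per well, plated 16 h, then exposed 48 h at 37 C to compounds. Viability by ATPlite luminescence after 15 min at room temperature.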
Background: In qHTS, concentration-response curves come from the screen itself.
Regarding `C[C@H]1[C@H](C)CC[C@]2(C(=O)O)CC[C@]3(C)C(=CC[C@@H]4[C@@]5(C)C[C@@H](O)[C@H](O)[C@@](C)(CO)[C@@H]5CC[C@]43C)[C@H]12`, the “activity change, negative = cytotoxicity” value was 8.44%.

With `COc1cc(C[C@H]2COC(=O)[C@@H]2Cc2ccc(O)c(OC)c2)ccc1O`, the “activity change, negative = cytotoxicity” value is 0.246% [at 38.5 µM].

For the compound `COC(=O)C1=CO[C@@H](O[C@@H]2O[C@H](CO)[C@@H](O)[C@H](O)[C@H]2O)[C@@H]2[C@@](C)(O)[C@@H](O)C[C@]12O`, the “activity change, negative = cytotoxicity” value was 0.46% [at 25.3 µM].

Turning to `C/C(=C\CCC(C)(O)c1ccc(C)cc1)C(=O)O` (stereo not drawn), the “activity change, negative = cytotoxicity” value is 0.795%.

With `C/C=C(\C)C(=O)O[C@H]1[C@H](O)[C@]2(COC(C)=O)[C@H](O)C[C@]3(C)C(=CCC4[C@@]5(C)CC[C@H](O[C@@H]6O[C@H](C(=O)O)[C@@H](O[C@@H]7O[C@H](CO)[C@@H](O)[C@H](O)[C@H]7O)[C@H](O)[C@H]6O[C@@H]6O[C@H](CO)[C@@H](O)[C@H](O)[C@H]6O)[C@](C)(CO)C5CC[C@]43C)[C@@H]2CC1(C)C` (stereo partly drawn), the activity change, negative = cytotoxicity was 5.9% [at 11.6 µM].

As to `COC1=Cc2c(nc3n(c2=O)C(C)C(=O)NC3(O)C(C)C)OC=C1` (stereo not drawn), the “activity change, negative = cytotoxicity” value was -0.888% [at 38.5 µM].

With `COc1c(C(CC(C)C)OC(C)=O)ccc(Oc2c(O)cc(C)cc2/C=C/C(C)=O)c1C(=O)O` (stereo not drawn), the “activity change, negative = cytotoxicity” value was 3.26% [at 25.3 µM].

Take `COc1cc(O[C@@H]2O[C@H](CO)[C@@H](O)[C@H](O)[C@H]2O)c(CCC(=O)OC[C@H]2O[C@@H](Oc3cc(OC)c(C4OC(=O)C(C)(O)C4O)cc3CCC(=O)O)[C@H](O)[C@@H](O)[C@@H]2O)cc1C1OC(=O)C(C)(O)C1O` (stereo partly drawn): the activity change, negative = cytotoxicity was -1.4% [at 11.6 µM].

Turning to `CC1CC(O)CC(C)(C)C1(O)CCO` (stereo not drawn), the “activity change, negative = cytotoxicity” value was -2.8%.

For the compound `CC(=O)c1c(O)cc2c(c1C)C(=O)CC(O)C2` (stereo not drawn), the “activity change, negative = cytotoxicity” value was 5.66%.

The subject of another test is JEG-3. Described as above. The note with it: Gynecologic cancer cell panel viability, ATPlite luminescence, 48 h; series mostly up to 57.5 µM; activity change, negative = cytotoxicity: at the top concentration. The gist of the method:
as §1
For `CC1(C)CCC(C)(C)c2cc3c(cc21)Sc1ccccc1N=C3c1ccc(C(=O)O)cc1`, the “activity change, negative = cytotoxicity” value is 12.4%.

As to `O=C(O)c1n[nH]c2c1C[C@H]1C[C@@H]21`, the “activity change, negative = cytotoxicity” value was 13.4%.

For `COc1cc(C2Oc3c(O)cc(CCCO)cc3C2CO)ccc1O[C@H]1O[C@H](C)[C@@H](O)[C@H](O)[C@@H]1O` (stereo partly drawn), the “activity change, negative = cytotoxicity” value is -0.117% [at 25.3 µM].

For `CC(=C/C(=O)O)/C=C/[C@]1(O)[C@@]2(C)CO[C@]1(C)C[C@H](O[C@@H]1O[C@H](CO)[C@@H](O)[C@H](O)[C@H]1O)C2`, the “activity change, negative = cytotoxicity” value was 4.75% [at 25.3 µM].

In the case of `CC1(C)CC[C@]2(C(=O)O)CC[C@]3(C)C(=CCC4[C@@]5(C)C[C@H](O)[C@H](O[C@@H]6OC[C@H](O)[C@H](O)[C@H]6O)[C@@](C)(CO)C5CC[C@]43C)[C@@H]2C1` (stereo partly drawn), the “activity change, negative = cytotoxicity” value was -10.3% [at 25.3 µM].

With `C1CCN2CC3C[C@@H](CN4CCCC[C@@H]34)[C@H]2C1`, the “activity change, negative = cytotoxicity” value is 4.48%.

Consider `COc1ccc(C)c2sc(NC(=O)c3ccncc3)nc12`, for which the “activity change, negative = cytotoxicity” value was -18.1%.

As for `CC(C)[C@@H](C)/C=C/[C@@H](C)[C@H]1CC[C@H]2C3=CC=C4C[C@@H](O)CC[C@]4(C)[C@H]3CC[C@]12C`, the “activity change, negative = cytotoxicity” value was 14.4% [at 25.3 µM].

Regarding `COc1ccccc1CC(C(=O)O)N(C)C(=O)c1ccccc1` (stereo not drawn), the “activity change, negative = cytotoxicity” value was 4.08% [at 38.5 µM].

In the case of `C=C1[C@@H]2[C@H]3OC(=O)C(=C)[C@@H]3CC[C@@](C)(O)[C@@H]2C[C@@H]1O[C@@H]1O[C@H](CO)[C@@H](O)[C@H](O)[C@H]1O`, the “activity change, negative = cytotoxicity” value was -3.59% [at 25.3 µM].

Turning to `COCCCNCC1COc2ccccc2O1` (stereo not drawn), the “activity change, negative = cytotoxicity” value was 4.43%.

For the compound `COc1cc(/C=C/C(=O)OC2CC(OC(C)=O)C(OC(C)=O)C3C2CCC2C(=O)OC(c4ccoc4)CC23C)ccc1O[C@@H]1O[C@H](CO)[C@@H](O)[C@H](O)[C@H]1O` (stereo partly drawn), the “activity change, negative = cytotoxicity” value is -2.65% [at 25.3 µM].

In the case of `CO[C@@H]1CC[C@H](OC[C@]2(COC(=O)c3ccc(C)[nH]3)[C@H](OC(C)=O)CC[C@@]3(C)[C@@H]4CC=C(C)[C@@H](C5=C(O)C(=O)OC5O)[C@]4(C)CC[C@@H]32)O[C@H]1C` (stereo partly drawn), the “activity change, negative = cytotoxicity” value is 4.51% [at 25.3 µM].

In the case of `C=C1CCC2C(OC(=O)C2(O)COC(C)=O)C2C(=C)C(O)CC12` (stereo not drawn), the “activity change, negative = cytotoxicity” value was -2.59% [at 38.5 µM].

On to `CC1=C2C=C(CO)C(CO)CCC2(C)CCC1=O` (stereo not drawn), for which the “activity change, negative = cytotoxicity” value is -1.26%.

Consider `C=C1[C@H]2CC[C@]3(O)[C@@](CC[C@@H]4[C@](C)(C(=O)O)CCC[C@]43C)(C2)[C@H]1OC(=O)/C(C)=C\C`, for which the “activity change, negative = cytotoxicity” value is 0.44% [at 25.3 µM].

For the compound `O=C(O[C@H]1[C@@H]2C=CO[C@@H](O[C@@H]3O[C@H](CO)[C@@H](O)[C@H](O)[C@H]3O)[C@@H]2[C@@]2(CO)O[C@@H]12)c1ccc(O)cc1`, the “activity change, negative = cytotoxicity” value is 1.96% [at 25.3 µM].

Consider `CC(C)(O)/C=C1/C(=O)C(C)(C)C(=O)C(C)(C)C1(O)O[C@@H]1O[C@H](COC(=O)c2cc(O)c(O)c(O)c2)[C@@H](O)[C@H](O)[C@H]1O` (stereo partly drawn), for which the “activity change, negative = cytotoxicity” value was -19.4% [at 25.3 µM].

With `CN1CC[C@@H](NC(=O)Nc2ccc(C#N)cc2)C[C@@H]1c1nc2ccccc2[nH]1`, the “activity change, negative = cytotoxicity” value is 1.79%.

As for `C[C@H]1[C@H](C)CC[C@]2(C(=O)O[C@@H]3O[C@H](CO)[C@@H](O)[C@H](O)[C@H]3O)CC[C@]3(C(=O)O)C(=CCC4[C@@]5(C)CC[C@H](O[C@@H]6O[C@H](CO)[C@@H](O)[C@H](O)[C@H]6O)C(C)(C)C5CC[C@]43C)[C@H]12` (stereo partly drawn), the activity change, negative = cytotoxicity is 1.79% [at 11.6 µM].

For the compound `c1nc(NC2CCCCCC2)c2cc(CNC[C@H]3CCCO3)sc2n1`, the “activity change, negative = cytotoxicity” value was 2.16%.

In the case of `CCNC(=O)[C@H]1O[C@H](n2cnc3c(NCC(c4ccccc4)c4ccccc4)nc(C(=O)NCCNC(=O)NC4CCN(c5ccccn5)CC4)nc32)[C@H](O)[C@@H]1O`, the “activity change, negative = cytotoxicity” value was 10.4%.

As for `CC1CC(=O)C2=C(O1)OC1(C)CCC3C(C)(C)C=CC(=O)C3(C)C1C2` (stereo not drawn), the “activity change, negative = cytotoxicity” value was 12.1% [at 38.5 µM].

For `COc1ncc(-c2ccc3c(Nc4cc(Oc5cc(F)cc(F)c5)cc(C(=O)O)c4)c(S(=O)(=O)NC4CC4)cnc3c2)c(OC)n1`, the “activity change, negative = cytotoxicity” value is 1.94%.

Regarding `CC(=O)O[C@@H]1[C@H]2[C@@H](OC(=O)c3ccccc3)[C@@H](C)C[C@]2(O)[C@H](OC(C)=O)[C@@]2(C)[C@@H]3CC(C)(C)C(=O)[C@]3(OC(C)=O)C[C@@]12C`, the “activity change, negative = cytotoxicity” value was -0.879% [at 25.3 µM].

On to `COc1ccc(/C=C/C(=O)O[C@@H]2[C@@H](OC(C)=O)[C@@H](OC(C)=O)[C@H](O[C@H]3[C@@H]4C=CO[C@@H](O[C@@H]5O[C@H](CO)[C@@H](O)[C@H](O)[C@H]5O)[C@@H]4[C@@]4(CO)O[C@@H]34)O[C@H]2C)cc1O`, for which the “activity change, negative = cytotoxicity” value is -4.17% [at 25.3 µM].

As to `CC1=CC(=O)OC(C)(CC(C)(O)C(=O)O)C1` (stereo not drawn), the “activity change, negative = cytotoxicity” value is 1.94%.

For the compound `O=C(OCc1cccc(O)c1O[C@@H]1O[C@H](CO)[C@@H](O)[C@H](O)[C@H]1O)C1(O)C(=O)C2C=CC1C1C=CC(=O)C(O)(C(=O)OCc3cccc(O)c3O[C@@H]3O[C@H](CO)[C@@H](O)[C@H](O)[C@H]3O)C21` (stereo partly drawn), the activity change, negative = cytotoxicity is 0.323% [at 11.6 µM].

Turning to `C[C@H]1[C@H](C)CC[C@]2(C(=O)O)CC[C@]3(C)C(=CC[C@@H]4[C@@]5(C)C[C@@H](O)[C@H](O)[C@@](C)(CO)[C@@H]5CC[C@]43C)[C@H]12`, the “activity change, negative = cytotoxicity” value was -0.592%.

`COc1cc(C[C@H]2COC(=O)[C@@H]2Cc2ccc(O)c(OC)c2)ccc1O`: the “activity change, negative = cytotoxicity” value is 3.15% [at 38.5 µM].

Turning to `COC(=O)C1=CO[C@@H](O[C@@H]2O[C@H](CO)[C@@H](O)[C@H](O)[C@H]2O)[C@@H]2[C@@](C)(O)[C@@H](O)C[C@]12O`, the “activity change, negative = cytotoxicity” value was -7.02% [at 25.3 µM].

On to `C/C(=C\CCC(C)(O)c1ccc(C)cc1)C(=O)O` (stereo not drawn), for which the “activity change, negative = cytotoxicity” value is 8.84%.

`C/C=C(\C)C(=O)O[C@H]1[C@H](O)[C@]2(COC(C)=O)[C@H](O)C[C@]3(C)C(=CCC4[C@@]5(C)CC[C@H](O[C@@H]6O[C@H](C(=O)O)[C@@H](O[C@@H]7O[C@H](CO)[C@@H](O)[C@H](O)[C@H]7O)[C@H](O)[C@H]6O[C@@H]6O[C@H](CO)[C@@H](O)[C@H](O)[C@H]6O)[C@](C)(CO)C5CC[C@]43C)[C@@H]2CC1(C)C` (stereo partly drawn): the activity change, negative = cytotoxicity is -4.88% [at 11.6 µM].

In the case of `COC1=Cc2c(nc3n(c2=O)C(C)C(=O)NC3(O)C(C)C)OC=C1` (stereo not drawn), the “activity change, negative = cytotoxicity” value is 11.1% [at 38.5 µM].

`COc1c(C(CC(C)C)OC(C)=O)ccc(Oc2c(O)cc(C)cc2/C=C/C(C)=O)c1C(=O)O` (stereo not drawn): the “activity change, negative = cytotoxicity” value is 11.9% [at 25.3 µM].

Consider `COc1cc(O[C@@H]2O[C@H](CO)[C@@H](O)[C@H](O)[C@H]2O)c(CCC(=O)OC[C@H]2O[C@@H](Oc3cc(OC)c(C4OC(=O)C(C)(O)C4O)cc3CCC(=O)O)[C@H](O)[C@@H](O)[C@@H]2O)cc1C1OC(=O)C(C)(O)C1O` (stereo partly drawn), for which the activity change, negative = cytotoxicity is -12.6% [at 11.6 µM].

Regarding `CC1CC(O)CC(C)(C)C1(O)CCO` (stereo not drawn), the “activity change, negative = cytotoxicity” value is -5.39%.

Consider `CC(=O)c1c(O)cc2c(c1C)C(=O)CC(O)C2` (stereo not drawn), for which the “activity change, negative = cytotoxicity” value was 5.63%.
